High-throughput results from PubChem BioAssay.
LmPK inhibitor: qHTS Assay for Inhibitors of Leishmania Mexicana Pyruvate Kinase (LmPK); Q27686; purified LmPK, Kinase-Glo ATP luminescence, 1 h; Potency, µM (doses to about 57.5 µM), for inactives: at the top dose activity change, negative = inhibition, actives largely listed as inhibitors; actives 0.37% (n = 290,000); AID 1721, 2009; note: potency is the fitted concentration of half-maximal effect; % is set by controls: 0 for no effect and ±100 for the full control effect
Target sequence (Q27686 whole entry, looked up): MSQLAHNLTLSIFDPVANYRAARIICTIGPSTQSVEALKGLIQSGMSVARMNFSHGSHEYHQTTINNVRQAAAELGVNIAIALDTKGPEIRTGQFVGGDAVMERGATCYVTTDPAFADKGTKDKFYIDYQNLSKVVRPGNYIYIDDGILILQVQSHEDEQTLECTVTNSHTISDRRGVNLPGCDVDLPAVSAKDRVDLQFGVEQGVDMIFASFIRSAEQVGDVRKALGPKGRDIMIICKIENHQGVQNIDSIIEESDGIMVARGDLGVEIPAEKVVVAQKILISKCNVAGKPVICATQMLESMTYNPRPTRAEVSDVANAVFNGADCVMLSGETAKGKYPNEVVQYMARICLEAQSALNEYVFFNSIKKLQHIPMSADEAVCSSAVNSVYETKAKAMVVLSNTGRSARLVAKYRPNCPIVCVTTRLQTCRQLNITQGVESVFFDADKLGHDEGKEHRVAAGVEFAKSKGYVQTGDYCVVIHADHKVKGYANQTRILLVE
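0.1 nM LmPK, 0.5 mM PEP, 0.1 mM ADP; 50 mM imidazole pH 7.2, 7 mM MgCl2, 50 mM KCl; 1 h RT. Kinase-Glo luminescence readout, normalized to no-enzyme (full inhibition) and uninhibited wells.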
Cycloheximide cs: Cycloheximide Counterscreen for Small Molecule Inhibitors of Shiga Toxin; cell reporter, cycloheximide protein synthesis inhibition counterscreen; max response, %; actives 12% (n = 300,000); AID 2314, 2010; in the data active = max response mostly above about 13%, no sharp cut-off; inactive = mostly below about 14%; note: read at 38.3 µM for the half of the compounds with a filed dose; 0% is about no effect
Shiga inhibitor: A qHTS for Small Molecule Inhibitors of Shiga Toxin | Vero cells, Shiga toxin protein synthesis inhibition reporter | inhibition, % at 38.7 µM | actives 9.2% (n = 290,000); in the data active = inhibition mostly above about 28%, no sharp cut-off; inactive = mostly below about 43%; note: 0% is about no effect
TbPYK inhibitor: qHTS of Trypanosoma Brucei Inhibitors | pyruvate kinase (Trypanosoma brucei), Q57TT1 | TbPYK enzyme, Kinase-Glo Plus ATP luminescence, 45 min | Potency, µM (series often up to 76.8 µM), for inactives: top-dose activity, negative = inhibition, hits mostly inhibitors | actives 0.12% (n = 410,000) | AID 624173, 2012; note: potency is the fitted concentration of half-maximal effect; % is set by controls: 0 for no effect and ±100 for the full control effect; nearly all actives have a fitted effect of over 50% in size
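Quantitative HTS: titrated library compounds versus trypanosomal pyruvate kinase in TEA buffer (pH 7.2) containing KCl, MgCl2, BSA and Tween-20. Reactions were initiated with ADP, 130 uM final. Kinase-Glo Plus luminescence was read after 45 min at RT.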
Sm TGR block: qHTS Assay for the Inhibitors of Schistosoma Mansoni Peroxiredoxins | actives 3% (n = 360,000) | AID 485364, 2010 | purified TGR, DTNB reduction, TNB absorbance 405 nm | Potency, µM (series often up to 114 µM), for inactives: top-dose activity change, negative = inhibition, actives largely listed as inhibitors; note: potency is the fitted concentration of half-maximal effect; % is set by controls: 0 for no effect and ±100 for the full control effect; nearly all actives have a fitted effect of over 60% in size
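First, TGR (20 nM dispensed) and NADPH were mixed with compound. Second, a 15 min room-temperature incubation followed. Third, further NADPH and then DTNB were added to start the reaction. Finally, TNB absorbance was monitored kinetically.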
FBPA Giardia inh: qHTS Assay for Inhibitors of Fructose-1,6-bisphosphate Aldolase from Giardia Lamblia | A8B2U2 | purified Giardia FBPA | Potency, µM (highest dose often 59.6 µM), inactives show at the highest dose activity, negative = inhibition, most hits filed as inhibitors | actives 0.71% (n = 290,000); note: potency is the fitted concentration of half-maximal effect; % is set by controls: 0 for no effect and ±100 for the full control effect; nearly all actives have a fitted effect of over 55% in size
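40 nM FBPA preincubated 10 min at RT with compound (up to 57.5 uM final), then substrate plus GAPDH/TPI/NAD/arsenate coupling and diaphorase/resazurin added. Fluorescence read after 20 min at RT, 525/598 nm.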
Active calls of the source: *; u = inconclusive; x = no result given; + = active, no number; ! = a repeat was not active; [ ] = dose if it differs, or a comment. The entries come from a sample that favours hits as a whole. Unless noted, calls come from the whole dose curve; as a rule, active = well fitted curve in the direction sought with a large enough effect; inconclusive = small, poorly fitted or top-dose-only effect, or another doubt; inactive = no such curve, though single readings can be large; an effect the other way counts as inactive or inconclusive.

SMILES | LmPK inhibitor | Cycloheximide cs | Shiga inhibitor | TbPYK inhibitor | Sm TGR block | FBPA Giardia inh
O=C1C2C(c3cccc(/C=C/c4ccccc4)c3)CC=CC2C(c2ccc(C(F)(F)F)cc2)N1Cc1ccccc1 (stereo not given) | 3% | 17 | 54*! | 2% | -25% | 1%
N#Cc1ccc(CSc2nnc(-c3cnccn3)o2)cc1 | -3% | -2 | 2 | -10% | -9% | 0%
O=C(/C=C/c1ccccc1Cl)Nc1cccc(S(=O)(=O)NC2=NCCCCC2)c1 | 0% | 23* | 65* | -7% | 7% | -1%
CNc1ncnc2ccc(-c3c(C)noc3C)cc12 | x | x | x | x | -15% | x
O=C1C2C3C=CC(C3)C2C(=O)N1c1ccc(-c2nc3ccccc3o2)cc1 (stereo not given) | -9% | 29* | 110 | 2% | -24% | -5%
Cc1ccc(S(=O)(=O)Nc2cc(Cl)c3oc4c(c3c2)CCCC4)cc1 | x | x | x | 3% | -9% | x
CC(C)c1ccc(NC(=O)CSc2nc3ccsc3c(=O)n2CCC(=O)O)cc1 | 4% | 5 | 1 | 2% | 4% | 13%
O=C(NCC(c1cccs1)N1CCOCC1)c1cc2ccccc2oc1=O (stereo not given) | x | x | x | 3% | x | x
Cc1cc(C)cc(NC(=O)C2CCN(S(=O)(=O)c3cccc(-c4noc(C)n4)c3)CC2)c1 | x | x | x | 1% | -2% | x
O=c1oc2ccc3ccccc3c2cc1-c1nnc(-c2cccs2)o1 | 0% | 25* | -4 | 4% | -10% | 7%
COc1ccc2nc3ccccc3nc2c1N | u | 49* | 159* | -16% | u | -11%
CC(/C=N/NC(=O)c1cccs1)=C\c1ccco1 | -8% | 58* | 128* | -1% | 32µM* | u
CC(=O)N1CCc2c(sc3c2c(=O)n(-c2ccccc2Cl)c(=O)n3C)C1 | x | x | x | -4% | 7% | x
COc1ccc(-n2c(-c3ccc(Cl)cc3)cc3c2CC(C)(C)CC3=O)c(OC)c1 | x | x | x | -2% | 3% | x
Cc1cn2c(N)c(C=C3C=C(Cl)C(=O)C(Cl)=C3)c(=O)nc2s1 | 0% | 1 | 4 | 2% | x | -9%
Cc1ccc(CNC(=O)CN2C(=O)COc3ccc(S(=O)(=O)N4CCC(C)CC4)cc32)cc1 | x | x | x | -3% | 1% | x
COc1ccc2[nH]c3c(NCc4ccco4)ncnc3c2c1 | -2% | 36* | 97* | 2% | 4% | -1%
O=C1CC(NS(=O)(=O)c2ccc(F)cc2)CN1c1ccc2c(c1)OCCO2 (stereo not given) | x | x | x | 1% | -1% | x
O=C(CN1CCOCC1)Nc1nc2ccc(Br)cc2s1 | 2% | 27 | 77 | x | -2% | -3%
CCOC(=O)c1ccccc1NC(=O)N1CCC(CN2CCCCC2)CC1 | x | x | x | 2% | -4% | x
O=C1N=C(N2CCCC2)S/C1=C\C=C\c1ccccc1 | -8% | 47* | 69* | 10% | 0% | -5%
O=C(NCC1CCCO1)c1cc2ccccc2cc1O (stereo not given) | x | x | x | 3% | -18% | x
O=C(Nc1nccs1)c1ccc(-c2cccc([N+](=O)[O-])c2)o1 | -13% | 24* | 28 | -3% | 4% | 3%
O=C(COC(=O)/C=C/c1cccc(F)c1)Nc1cccc(S(=O)(=O)NC2=NCCCCC2)c1 | x | x | x | -2% | x | x
Cc1ccc(NC(=O)/C=C/c2ccco2)nc1 | -10% | 34* | 78* | 0% | -17% | -11%
SMILES | LmPK inhibitor | Cycloheximide cs | Shiga inhibitor | TbPYK inhibitor | Sm TGR block | FBPA Giardia inh
CNc1snc(C)c1C(=O)OCC(=O)NCc1ccccc1OC | x | x | x | 6% | x | x
Cc1cccc(NC(=O)Cn2c(=O)n(C)c3ccccc32)c1 | 5% | -1 | 16 | -1% | 5% | -4%
CN(c1ccccc1)c1nc(N)c([N+](=O)[O-])c(N2CCOCC2)n1 | 4% | 10 | 12 | -3% | 1% | 5%
O=C(c1ccc(-c2ccc([N+](=O)[O-])cc2)o1)N1CCCCCCC1 | x | x | x | u | 20µM* | x
Cc1ccc(NS(=O)(=O)c2cccs2)nc1 | -5% | 1 | -5 | 1% | 10% | -18%
CCC1=[N+](CC(=O)c2ccc(Br)cc2)CCn2c(C)ccc21 | -4% | 15* | 52* | 5% | 18µM* | -3%
COc1ccccc1-n1nc(C)cc1N | 11% | -3 | 53 | 3% | -1% | 4%
O=C(Nc1cccnc1)c1cc(-c2ccc(F)cc2)on1 | -11% | 53* | 92* | -1% | -5% | 7%
Cc1ccc(-c2cc(C(=O)N3CCCCCC3)no2)cc1 | -3% | 48* | 102* | -18% | 2% | 5%
N#C/C(=N\Nc1ccccc1Cl)C(=O)c1ccccc1 | -2% | 14 | -8 | 1% | 1% | -13%
O=C(COc1ncnc2ccccc12)NCCc1ccccc1 | -12% | 5 | -7 | -4% | -6% | 3%
Cc1ccn2c(=O)cc(COc3cccc(NC(=O)Nc4cccc(Cl)c4C)c3)nc2c1 | x | x | x | 3% | -3% | x
CCN(CC)CC(C)(C)C(=O)/C=C/c1ccc(/C=C/C(=O)C(C)(C)CN(CC)CC)cc1 | x | x | x | -11% | x | x
CCOc1ccc(N=C(NN)c2ccc3ccccc3n2)cc1 | 1% | 44* | 31* | -24% | 2% | u
Cc1ccc(NC(=O)C2CC2c2ccccc2)c([N+](=O)[O-])c1 (stereo not given) | 4% | 35* | 34* | -9% | -23% | 3%
Nc1nc(SCc2ccccc2)n[nH]1 | 1% | 11* | 19 | 0% | -7% | 2%
CCn1c2ccccc2c2cc(CN3CCN(Cc4cc(OC)c(O)c(OC)c4)CC3)ccc21 | x | x | x | 5% | 35µM* | x
Cc1ccc(C(=O)NCCc2ccc(S(N)(=O)=O)cc2)cc1-n1cnc2cccnc21 | x | x | x | 0%[15.4 µM] | 1% | x
COC(=O)CSc1nc(-c2cccs2)ccc1C#N | 0% | 36* | 50 | u | -22% | -12%
Cc1ccc(C(=O)NC(=C(Cl)Cl)S(=O)(=O)c2ccc(C)cc2)cc1 | 1% | 13 | 24 | -8% | 18µM* | 0%
O=C(N/N=C/c1ccccc1F)c1cccc2ccccc12 | -3% | 21 | 40* | 2% | 14% | 1%
Nc1cc(N)nc(SCCOc2ccccc2F)n1 | 1% | 70* | 121* | -3% | -9% | 2%
NC(CSCc1ccccc1Cl)C(=O)O (stereo not given) | -2% | 5 | -7 | -1% | 16µM* | -13%
CCCCN(C)C(=O)Cn1cnc2sc(C)c(S(=O)(=O)N3CCC(C)CC3)c2c1=O | x | x | x | -9% | -5% | x
Cc1cc(C)cc(NC(=O)N2CCC(N3CCCCC3)CC2)c1 | x | x | x | -11% | 0% | x
